Test results as given in ChEMBL document CHEMBL3433997, “St. Jude Leishmania screening dataset” (2016).

Tests used:
Format in all cases: functional
[1] = biological target: Solute carrier family 2, facilitated glucose transporter member 1 (Homo sapiens) (UniProt P11166); assay: ST_JUDE_LEISH: Cytotoxicity at 2uM final concentration against transgenic Leishmania Mexicana promastigotes LmGLUT1 that are glucose transport deficient and complemented with the human glucose transporter GLUT1. Activity is measured by DNA content using SYBR green in vitro
[2] = biological target: Hexose transporter 1 (Plasmodium falciparum) (UniProt O97467); assay: ST_JUDE_LEISH: Cytotoxicity at 2uM final concentration against transgenic Leishmania Mexicana promastigotes LmPfHT that are glucose transport deficient and complemented with the Plasmodium falciparum hexose transporter. Activity is measured by DNA content using SYBR green in vitro
[3] = biological target: Glucose transporter (Leishmania mexicana) (UniProt O61059); assay: ST_JUDE_LEISH: Cytotoxicity at 2uM final concentration against transgenic Leishmania Mexicana promastigotes LmGT2 that are glucose transport deficient and complemented with the L. Mexicana glucose transporter 2. Activity is measured by DNA content using SYBR green in vitro

Solute carrier family 2, facilitated glucose transporter member 1 (Homo sapiens), sequence (P11166 whole entry): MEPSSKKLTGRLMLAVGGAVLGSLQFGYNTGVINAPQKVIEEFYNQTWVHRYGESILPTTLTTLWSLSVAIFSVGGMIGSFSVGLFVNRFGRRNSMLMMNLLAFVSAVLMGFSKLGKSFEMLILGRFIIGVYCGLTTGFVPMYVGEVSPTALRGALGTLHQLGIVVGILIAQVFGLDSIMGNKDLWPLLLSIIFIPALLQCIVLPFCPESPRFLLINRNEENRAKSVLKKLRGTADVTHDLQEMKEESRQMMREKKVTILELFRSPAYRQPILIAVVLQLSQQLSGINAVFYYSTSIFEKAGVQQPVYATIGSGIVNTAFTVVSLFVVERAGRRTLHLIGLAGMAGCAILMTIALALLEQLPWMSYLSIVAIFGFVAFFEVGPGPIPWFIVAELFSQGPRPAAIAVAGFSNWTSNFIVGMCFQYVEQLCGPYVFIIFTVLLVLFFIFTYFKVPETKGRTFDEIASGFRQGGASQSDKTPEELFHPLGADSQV

| Structure (SMILES) | inhibition [1] | inhibition [2] | inhibition [3] |
| --- | --- | --- | --- |
| COc1ccc2nc3cc(Cl)ccc3c(Nc3ccc(Oc4ccc(Nc5c6ccc(Cl)cc6nc6ccc(OC)cc56)cc4)cc3)c2c1 | 1.15% | 1.19% | 1.3% |
| COc1ccc(CNC2CCN(C)CC2)cc1-c1ccc(S(=O)(=O)NC2CCC2)s1 | 1.49% | 4.46% | 0.46% |
| C=CC[C@H](C[C@H](O)[C@H](Cc1ccccc1)NC(=O)c1ccc(-n2cccn2)cc1)C(=O)NC1CCCCC1 | 9.63% | 9.73% | 9.59% |
| COc1ccc(NC(=O)N2CCCN(CCCCCNC(=O)/C=C/c3ccc(C(F)(F)F)cc3)CC2)cc1Cl | -0.26% | -1.14% | 2.8% |
| COc1cc(C=Cc2ccc3ccccc3n2)cc(Br)c1OCC(=O)N(C)C | 6.85% | -1.14% | -0.95% |
| Clc1ccccc1OCc1ccccn1 | 3.19% | 2.07% | 2.66% |
| O=C(Nc1ccc(Br)cc1)N(CCN1CCOCC1)CC(O)COCc1ccc(F)cc1 (stereo unspecified) | 1.97% | 1% | -8.93% |
| Cc1ccc(CN2CCN(CC(O)COc3ccc4c(c3)CCC4)CC2)cc1 (stereo unspecified) | -0.73% | 0.88% | -0.29% |
| COc1ccc(C2CC(c3cccs3)=NN2C(=O)CNc2cccc(C#N)c2)cc1OC (stereo unspecified) | 7.28% | 14.4% | 2.41% |
| COc1cc(CNC[C@@H](O)[C@H](Cc2ccccc2)NC(=O)c2cc(OC(C)C)cc(N3CCCCS3(=O)=O)c2)cc(OC)c1 | 2.15% | 2.12% | 1.3% |
| Cc1cccc2nc(-c3ccc(-c4cccc(CN5CCC(N)C5)c4)s3)[nH]c12 (stereo unspecified) | 9.02% | 8.9% | 8.23% |
| Cc1cc(NC(=O)NCCN2CCC(NC(=O)c3ccc(F)cc3)CC2)c2ccccc2n1 | -0.27% | -0.3% | -3.5% |
| COc1cccc(OC(C)(C)c2nc(N[C@@H](C)c3ccccc3)c3cn[nH]c3n2)c1 | 1.92% | -1.84% | -1.65% |
| O=C(Nc1ccc(-c2nc3ccccc3[nH]2)cc1)c1ccc(-c2cccc([N+](=O)[O-])c2)o1 | -1.84% | -0.42% | -3.21% |
| N=c1n(CCN2CCCCC2)c2ccccc2n1CC(O)c1ccc(Cl)c(Cl)c1 (stereo unspecified) | 1.22% | -0.46% | 1.58% |
| COc1cc(F)c2ncc(Cl)c(C(O)CN3CCC(NC(=O)c4ccc5c(c4)NC(=O)CS5)CC3)c2c1 (stereo unspecified) | 8.37% | 7.69% | 4.11% |

| Structure (SMILES) | inhibition [1] | inhibition [2] | inhibition [3] |
| --- | --- | --- | --- |
| COc1cc(/C=N/Nc2nc(Nc3ccccc3)nc(Nc3ccccc3)n2)ccc1OCc1ccccc1[N+](=O)[O-] | 4.18% | 3.92% | 0.87% |
| COc1ccc(CCNC(=O)c2cnc3c(c2)nc(-c2c[nH]c(-c4ccccc4)n2)n3CCc2c[nH]cn2)cc1 | 1% | -1.24% | 2.62% |
| CCOc1ccc(C(=O)N2CCOC(CCN3CCC(c4ccccc4)CC3)(c3ccc(Cl)c(Cl)c3)C2)cc1 (stereo unspecified) | 3.91% | 3.91% | 4.6% |
| CNc1ccc(CNCc2ccc(-c3ccc(-c4nc5cccc(C)c5[nH]4)cc3)cc2)cc1 | 18.3% | 15.5% | 7.71% |
| O=C(NCCN1CCC(c2ncc(-c3ccccc3)o2)CC1)c1ccc(NC(=O)c2ccc(Cl)cc2)cc1 | 0.84% | 2.19% | 1.19% |
| CC(=NNC(=N)N)C(=O)Nc1ccc(Cl)c(Cl)c1 | 1.75% | 1.53% | 2.25% |
| O=C(CC(=O)C(F)(F)F)c1ccccc1[N+](=O)[O-] | 0.17% | 3.36% | -1.14% |
| N=C(N)c1ccc(NC(=O)c2cc(Sc3ccc(O)c(C(=O)Nc4ccc(C(=N)N)cc4)c3)ccc2O)cc1 | 9.7% | 10.9% | 4.34% |
| Cc1cccc(Cn2ccc3c4c(N)nc(N)nc4ccc32)c1 | 80.8% | 81.5% | 81.5% |
| Cc1ccc(NC(=O)c2ccc(CN3CCCN(CC4CCCCC4)CC3)cc2)cc1 | 7.01% | 8.37% | 9.64% |
| O=C(NCc1ccc(Cl)c(Cl)c1)c1ccc(-c2nc3ccc(Cl)cc3[nH]2)cc1 | 4.45% | 9.23% | 3.4% |
| CCN1C(=O)C(CC(=O)Nc2cccc(Cl)c2)N(Cc2ccc(OC)c(OC)c2)C1=S (stereo unspecified) | 0.59% | 4.35% | 0.57% |
| CC1CN(Cc2ccc(-c3cccc(-c4nc5cc(F)ccc5[nH]4)c3)cc2)CC(C)O1 (stereo unspecified) | 1.55% | 7.65% | 2.46% |
| COc1cc(F)c2ncc(Cl)c(CCN3CCC(NCc4ccc5c(n4)NC(=O)CS5)CC3)c2c1 | 8.34% | 8.44% | -2.08% |
| CC1CN(c2cnn(C/C=C/c3ccc(NC(=O)c4ccc(Cl)cc4)cc3)c(=O)c2Cl)CC(C)N1 (stereo unspecified) | -0.22% | -0.3% | -1.49% |
| CN(C)c1ccc(C2c3[nH]cnc3CCN2C(=O)Nc2cccc([N+](=O)[O-])c2)cc1 (stereo unspecified) | 7.55% | 8.52% | 1.43% |
